# Screening results deposited in PubChem BioAssay by NMMLSC.
# An excerpt weighted towards active compounds, which were near 2.9% of everything screened.
# Beta2AR agonist = human beta-2 adrenergic receptor agonism by FAP. hit rate 0.43% among 340,000. Am2.2-beta2AR cells, FAP receptor internalization, flow cytometry. response, % (no concentration beside the values);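 active = response above a set limit, near 3 SD of response in nonfluorescent compounds, cut at about 42% in these data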
# MEKK3 PB1 HTS = raises or lowers MEK5 binding to the human MEKK3 PB1 domain; Q99759; bead-based flow cytometry, Alexa488-MEK5 binding to MEKK3; actives lie on both sides; 0 = blocked by unlabeled MEK5, 100 = vehicle; binding response (% of control), % at 10 µM; hit rate 1.4% among 290,000;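 active = binding response more than 3 SD above or below the average of its plate-row segment, actives on both sides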;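 note: Alexa488 bead fluorescence after subtracting the streptavidin-only scavenger bead signal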
# MEKK2 mut-MEK5 = signal of MEK5 binding to mutant human MEKK2 PB1 domain. bead flow cytometry, Alexa488-MEK5 binding to MEKK2 mutant. percent response, % at 10 µM. hit rate 0.35% among 290,000; in the data active = percent response above about 24%, passing the limit was not always enough
# GRK2 inh = inhibitors of human GRK2 displacing RNA aptamer | P25098 | bead flow cytometry, FAM-aptamer displacement from GRK2 | inhibition of aptamer binding, % at 10 µM | hit rate 0.59% among 330,000;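 active = inhibition of aptamer binding above 40%, roughly 3 SD of noise, on plates passing a quality check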;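 note: median bead fluorescence of bound FAM aptamer so fluorescent compounds give negative values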
# Target sequence (P25098 whole entry, looked up): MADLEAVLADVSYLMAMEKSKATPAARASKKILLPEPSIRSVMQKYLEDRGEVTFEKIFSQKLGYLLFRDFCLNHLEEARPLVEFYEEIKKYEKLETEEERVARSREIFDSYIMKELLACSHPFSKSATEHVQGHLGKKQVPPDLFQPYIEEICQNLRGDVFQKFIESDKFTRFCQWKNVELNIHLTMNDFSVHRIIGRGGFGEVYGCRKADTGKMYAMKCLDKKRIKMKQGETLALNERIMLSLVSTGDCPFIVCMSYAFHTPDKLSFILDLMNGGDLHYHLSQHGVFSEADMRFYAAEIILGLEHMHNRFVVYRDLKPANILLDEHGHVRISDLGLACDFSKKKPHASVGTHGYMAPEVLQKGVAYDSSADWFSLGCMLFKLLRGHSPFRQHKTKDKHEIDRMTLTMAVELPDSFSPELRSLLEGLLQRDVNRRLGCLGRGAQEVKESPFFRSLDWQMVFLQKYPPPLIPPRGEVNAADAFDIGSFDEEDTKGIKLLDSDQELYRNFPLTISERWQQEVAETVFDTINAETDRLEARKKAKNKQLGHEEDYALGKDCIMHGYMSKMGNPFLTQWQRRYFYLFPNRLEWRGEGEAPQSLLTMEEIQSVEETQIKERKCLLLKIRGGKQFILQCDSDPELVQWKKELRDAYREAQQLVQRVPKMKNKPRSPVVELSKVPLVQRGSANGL
# MEKK2wt PB1 HTS = raises or lowers MEK5 binding to wildtype human MEKK2 PB1 domain; bead flow cytometry, Alexa488-MEK5 binding to MEKK2 WT; actives lie on both sides; binding response (% of control), % at 10 µM; hit rate 1.1% among 290,000; in the data active = binding response below about 67% or above about 130%
# MEKK2wt confirm = raises or lowers MEK5 binding to wildtype human MEKK2, retest | shares compounds with MEKK3 PB1 HTS | bead flow cytometry, Alexa488-MEK5 binding to MEKK2 WT; actives lie on both sides | binding response (% of control), % at 10 µM | hit rate 2.4% among 5,900; in the data active = binding response below about 16% or above about 210%; inactive = in between
# MEKK2mut-MEK5 = signal of MEK5 binding to mutant human MEKK2, retest. hit rate 2% among 5,900. bead flow cytometry, Alexa488-MEK5 binding to MEKK2 mutant. AID 1893. percent response, % at 10 µM. shares compounds with MEKK3 PB1 HTS; in the data active = percent response mostly above about 71%, no sharp cut-off; inactive = mostly below about 38%;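 note: higher means compound restores mutant binding toward wildtype level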
# MEKK3-MEK5 inh = MEKK3-MEK5 PB1 inhibition, single concentration confirmation. shares compounds with MEKK3 PB1 HTS. bead flow cytometry, Alexa488-MEK5 binding to MEKK3; stronger effect = lower value. binding response (% of control), % at 10 µM. hit rate 1.8% among 5,900. AID 1894;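 active = binding response below 72% of control, or above a set upper limit, though filed actives all read lower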
# Hits are given with their value; . = inactive; / = no result given; + = active, no number; ! = a repeat was not active; [ ] = remark or other dose.
SMILES,Beta2AR agonist,MEKK3 PB1 HTS,MEKK2 mut-MEK5,GRK2 inh,MEKK2wt PB1 HTS,MEKK2wt confirm,MEKK2mut-MEK5,MEKK3-MEK5 inh
CCOC(=O)c1c(NC(=O)c2ccc(-n3cnnn3)cc2)sc2c1CCCC2,.,.,.,/,.,/,/,/
O=C(NCc1ccncc1)C(F)(F)C(F)(F)C(=O)NCc1ccncc1,.,.,.,.,.,/,/,/
CCN(CCNC(=O)c1ccc(C#N)cc1)c1cccc(C)c1,.,.,.,.,.,/,/,/
CCN(C(=O)N1CCOCC1)c1ccccc1C,.,.,.,.,.,/,/,/
O=C(CN1CCOCC1)N1CCN(c2ccc3ccccc3n2)CC1,/,.,.,/,.,/,/,/
COc1ccc(C2c3c(ncn(CCN4CCOCC4)c3=N)Oc3ccc4ccccc4c32)cc1 (configuration not stated),.,.,.,.,165,.,.,.
c1ccc(Cn2nnc3c(NCC4CCCO4)ncnc32)cc1 (configuration not stated),.,61[inhibitor],.,.,.,.,.,.
Cc1ccc2oc(=O)c3cc(C(=O)NCCCN4CCCCCC4)sc3c2c1,.,.,.,.,.,/,/,/
COc1ccc(/C=N/S(=O)(=O)CCc2ccccc2)c(OC)c1,.,69[inhibitor],.,.,.,.,.,.
O=C(CCCc1nc(-c2ccccc2)no1)NC1CCCCC1,.,.,.,.,.,/,/,/
CCCOc1ccc2c(c1)C(=NN=C(N)N)c1cc(OCCC)ccc1-2,.,.,32,.,191,249,88,.
CCN(Cc1ccccc1)S(=O)(=O)c1ccc(C(=O)N(CCCN(C)C)c2nc3cc4c(cc3s2)OCO4)cc1,.,.,39,.,202,.,.,.
COc1cccc(CNC(=O)CCCCCn2c(=S)[nH]c3ccc(N4CCOCC4)cc3c2=O)c1,/,130,.,.,.,.,.,.
CCC1=C(OC(=O)N(CC)CC)N2C(=O)OC(=NCCc3c[nH]c4ccccc34)[C@]2(Cc2ccccc2)[C@H]2C1=CC[C@H]1C(=O)N(CC(=O)OC)C(=O)[C@H]12,.,2.0[inhibitor],.,.,2.0[inhibitor],.,.,.
COc1cc(/C(O)=C(\C#N)c2nc3ccccc3[nH]2)cc(OC)c1OC,.,.,.,.,.,/,/,/
CCN1/C(=C/C=C/C=C/c2sc3ccccc3[n+]2CC)Sc2ccccc21,/,18.0[inhibitor],.,89.0,15.0[inhibitor],.,.,26.0
COc1ccc2c(c1)[nH]c1c(N3CCSCC3)ncnc12,.,.,.,.,.,/,/,/
Cn1ccnc1Sc1ccccc1[N+](=O)[O-],.,.,.,.,.,/,/,/
COc1cccc(NS(=O)(=O)c2ccc(S(=O)(=O)N3CCCC3)cc2)c1,.,/,/,.,/,/,/,/
Cn1nc(-c2ccc(C(=O)N3CCN(Cc4ccccc4)CC3)cc2)c2ccccc2c1=O,.,52.0[inhibitor],.,.,57.0[inhibitor],.,.,.
O=C(CC1CCCCC1)NCc1ccccn1,.,122.0,.,.,.,.,.,.
CCOC(=O)c1c(NC(=O)C2CCCN(S(=O)(=O)c3ccc(C)cc3)C2)sc2c1CCCC2 (configuration not stated),.,141,.,.,.,.,.,.
Nc1ccc(C(=O)OCC(=O)N2CCN(C(=O)c3ccco3)CC2)cc1[N+](=O)[O-],.,134,.,.,.,.,.,.
O=C(NCC(=O)N(c1ccccc1)C(C(=O)NCC1CCCO1)c1ccccc1)c1ccco1 (configuration not stated),.,125,.,.,.,.,.,.
COc1ccccc1CNC(=O)c1ccc(N2CCOCC2)c([N+](=O)[O-])c1,.,44.0[inhibitor],.,.,.,.,.,.
SMILES,Beta2AR agonist,MEKK3 PB1 HTS,MEKK2 mut-MEK5,GRK2 inh,MEKK2wt PB1 HTS,MEKK2wt confirm,MEKK2mut-MEK5,MEKK3-MEK5 inh
O=C(O)C(c1ccccc1)C(O)C1CCCC1 (configuration not stated),.,/,/,/,/,/,/,/
O=C1C(=O)N(Cc2ccccc2)C(=O)N1CCOc1ccccc1,.,.,.,/,.,/,/,/
Cc1cc(C)c(-n2c(SCc3nc4ccccc4s3)n[nH]c2=O)c(C)c1,.,130,.,.,.,.,.,.
Cc1ccc2cc(/C=N/NC(=O)[C@H]3C[C@@H]3c3ccccc3)c(Cl)nc2c1,.,.,.,.,.,/,/,/
N/C(=N\OC(=O)C(c1ccccc1)c1ccccc1)c1ccccn1,58.3,2.0[inhibitor],.,.,2.0[inhibitor],.,.,.
O=C(Cn1cnc([N+](=O)[O-])c1)Nc1ccc(F)c(Cl)c1,.,.,.,/,.,/,/,/
CCOC(=O)C1CCN(C(=O)c2cc(S(=O)(=O)N3CCOCC3)c(Cl)cc2Cl)CC1,.,82[inhibitor],.,.,.,.,.,.
Cc1nnc(SCC(=O)Nc2cccc(Br)c2)s1,.,/,/,.,/,/,/,/
CCc1ccccc1NC(=O)CN(C)C(=O)Cn1cnc2ccc(Cl)cc2c1=O,.,/,/,.,/,/,/,/
COC(=O)C1=C(C)NC2=C(C(=O)CCC2)C1c1coc2ccccc2c1=O (configuration not stated),.,.,.,.,.,/,/,/
COC(=O)c1ccc(C(=O)Nc2ccc3c(c2)C(=O)NC3=O)cc1,.,60[inhibitor],.,.,69[inhibitor],.,.,.
COc1cc(C2c3cc4c(cc3CC3COC(=O)N32)OCO4)cc(OC)c1OC (configuration not stated),.,/,/,/,/,/,/,/
O=c1[nH]c(Nc2ccc3c(c2)OCCO3)nnc1Cc1ccc(Cl)cc1,.,129,.,.,.,.,.,.
Cc1cc(NC(=O)COC(=O)COc2ccc3c(c2)CCC3)no1,.,132,.,.,.,.,.,.
Cc1ccc(N(CC2=NCCN2)c2cccc(O)c2)cc1,.,35.0![inhibitor],.,.,.,.,.,.
CC(=O)Nc1ccc(S(=O)(=O)N[C@@H](C)C(=O)OCc2ccc(Cl)cc2)cc1,.,144,.,.,.,.,.,.
COc1cc(/C=C2\SC(=S)N(N3CCOCC3)C2=O)cc(OC)c1OC,.,141,.,.,.,.,.,.
O=S(=O)(NCc1ccccc1F)c1cccc(S(=O)(=O)N2CCOCC2)c1,.,.,.,.,.,/,/,/
CC12CC3(C)CC(C)(C1)CC(C(=O)Nc1nn[nH]n1)(C2)C3,.,81[inhibitor],.,.,.,.,.,.
CCCC(c1nnnn1CCOC)N1CCN(c2nc3ccccc3s2)CC1 (configuration not stated),.,.,.,.,.,/,/,/
CCOc1ccc(/C=C/c2nc(C#N)c(NCCCN(C)C)o2)cc1,.,.,26.0,.,140.0,.,.,.
